Assay outcomes as filed in PubChem BioAssay.
Compounds with a hit are over-represented: about 1.4% of the library has one in this group of screens.
ugtP null kill: compounds lethal to S. aureus RN4220 ugtP deletion mutant. hit rate 0.54% among 330,000. OD600 growth, 16 h. growth inhibition, % (test concentration not listed). AID 1259309; in the data active = growth inhibition above about 68%
CCHF vOTU inh-1: CCHFV vOTU protease inhibition | Pep-AMC fluorescence | inhibition, % at 11.5 µM | hit rate 0.55% among 370,000 | AID 651958
Sa RN4220 lethal: S. aureus RN4220 growth inhibition; OD600, 16 h; inhibition, % (concentration not given with the values); hit rate 0.33% among 330,000; in the data active = inhibition above about 85%
Mtb hypoxia rep: inhibitors of hypoxia-regulated fluorescent reporter in Mycobacterium tuberculosis; AID 1159583; fluorescence inhibition, % (no concentration beside the values); M. tuberculosis hypoxia-regulated fluorescent reporter, fluorescence; hit rate 0.1% among 300,000; in the data active = fluorescence inhibition mostly above about 23%, no sharp cut-off; inactive = mostly below about 17%
PriA SSB inh: K. pneumoniae PriA-SSBct interaction inhibition. AlphaScreen SSBct-PriA binding, biotinylated peptide. inhibition, % at 33 µM. hit rate 0.6% among 430,000. AID 1272365; in the data active = inhibition mostly above about 37%, no sharp cut-off; inactive = mostly below about 20%
CCHF vOTU inh-2: CCHFV vOTU protease inhibition, confirmation. shares compounds with CCHF vOTU inh-1. Recombinant CCHFV vOTU, Pep-AMC fluorescence. inhibition, % at 11.5 µM. hit rate 17% among 1,900. AID 686976
Numbers stand for hits; i = inactive; nt = not tested or not shown; ! = repeats disagree. Cut-off read from the data, not from the text of the source, unless noted: active = inhibition above about 30%; inactive = the rest.

SMILES	ugtP null kill	CCHF vOTU inh-1	Sa RN4220 lethal	Mtb hypoxia rep	PriA SSB inh	CCHF vOTU inh-2
COc1cc(/C=N/NC(=O)Cc2ccccc2)cc([N+](=O)[O-])c1O	nt	i	nt	nt	nt	nt
N#Cc1c(-c2ccccc2)nc(SCC(=O)Nc2ccc(OC(F)(F)Cl)cc2)[nH]c1=O	i	31	i	i	i	i
CCNC(=O)N(C)[C@H]1C[C@H]2c3[nH]c4c(-c5cccc(C)c5)cccc4c3CCN2C[C@H]1[C@H](C)O	nt	i	nt	nt	nt	nt
C[n+]1c(-c2ccccc2)cc2c(=Cc3ccc([N+](=O)[O-])cc3)c3ccccc3n21	nt	93	nt	nt	i	57
O=C1Nc2ccccc2Nc2ccc([N+](=O)[O-])cc21	i	38	i	i	i	i
COC(=O)CS[C@H]1CCN(C(=O)c2cnn(-c3ccccc3)n2)C1	nt	nt	nt	nt	i	nt
COC(=O)[C@]12CCCCC=C1N(Cc1ccc(Cl)cc1Cl)C(=O)[C@H](CC(=O)NCCCCc1ccccc1)C2	nt	33	nt	nt	nt	i
CC(C)C1S/C(=N/N=C/c2cccs2)NC1=O (centres undefined)	nt	35	nt	nt	nt	i
COc1ccccc1CC(=O)Nc1ccc(S(=O)(=O)N2CCN(C)CC2)cc1	i	40	i	i	i	i
CCOC(=O)N=Nc1c2ccccc2c2nc3no[nH]c3nc12	100	59	100	nt	i	86
CC(C)(C)c1ccc(CC(=O)N2CCC2(C)C(=O)Nc2ccc(F)cc2F)cc1 (centres undefined)	nt	i	nt	nt	nt	nt
Cc1cc(C)cc(OCC(O)CN2CCC(CN3C(=O)c4cccc5cccc(c45)C3=O)CC2)c1 (centres undefined)	i	i	i	i	i	nt
CC(NC(=O)Nc1ccc(O)cc1)(C(F)(F)F)C(F)(F)F	i	52	i	i	i	i
CCc1nnc(N/N=C/c2ccccc2Cl)n1N	nt	84	nt	nt	nt	i
Cc1cc(NC(=O)c2cccc(S(=O)(=O)C(C)C)c2)n(C(C)C)n1	nt	nt	nt	nt	i	nt
Cc1ccc2sc(NC(=O)CS(=O)(=O)c3ccc(F)cc3)nc2c1C	nt	nt	nt	nt	i	nt
COc1cnc(-c2ccccn2)nc1Sc1c(Cl)cccc1Cl	i	i	i	i	i	nt
CC(=NNC(=O)c1ccc([N+](=O)[O-])cc1)c1cc2ccccc2oc1=O	nt	nt	nt	nt	i	nt
CCCCNC(=O)c1ccc2nc(-c3ccco3)c(-c3ccco3)nc2c1	i	48	i	i	i	i
C=CCN1C(=O)/C(=C\C=C2\N(C)c3ccccc3C2(C)C)SC1=S	nt	i	nt	nt	i	nt
Cc1cc(C)nc(SCC(=O)N(C)CC(=O)Nc2c(Cl)cccc2Cl)n1	i	34	i	i	i	i
CC1(C)[C@@H](O)CC[C@]2(C)[C@H]3C(=O)C=C4[C@@H]5C[C@@](C)(C(=O)O)CC[C@]5(C)CC[C@@]4(C)[C@]3(C)CC[C@@H]12	nt	i	nt	nt	i	nt
CN1CCS/C1=C\C=C1/SC(=S)N(CC(=O)O)C1=O	i	30	i	47	i	i
O=C(/C=C/c1ccccc1)Nc1cc(NC(=O)/C=C/c2ccccc2)cc(C(=O)O)c1	i	36	i	i	i	i
O=C1CCSCC(C(=O)N2CCN(c3cccc(Cl)c3Cl)CC2)N1 (centres undefined)	nt	nt	nt	nt	i	nt
SMILES	ugtP null kill	CCHF vOTU inh-1	Sa RN4220 lethal	Mtb hypoxia rep	PriA SSB inh	CCHF vOTU inh-2
Cc1cccc(Nc2nc(N)c([N+](=O)[O-])c(N3CCCC(C)C3)n2)c1 (centres undefined)	i	31	i	i	i	i
Cc1ccc(C)c(-c2cc(C(=O)NNC(=S)NCC(C)C)c3ccccc3n2)c1	i	34	i	i	i	i
CCOc1ccc(NS(=O)(=O)c2ccc(Cl)c(N=Nc3c(O)[nH]c(=S)[nH]c3=O)c2)cc1Br	nt	33	nt	nt	nt	i
COc1ccc(S(=O)(=O)n2nc(OC(=O)c3ccc(C)cc3)cc2N)cc1	i	35	i	i	i	i
Cc1nc2c(=O)n(C)c(=O)nc-2n(C)n1	i	102	i	nt	i	99
Cc1ccsc1CCC(=O)N1CCc2ncncc2C1	nt	nt	nt	nt	i	nt
CC(C)(C)NC(=O)CSc1cccc2cccnc12	nt	nt	nt	nt	i	nt
CC(C)CCOP(=O)(c1ccc(N(C)C)cc1)C(O)c1ccc(Cl)cc1Cl (centres undefined)	i	41.4	i	i	i	i
NC[C@H](CC(=O)O)c1cccnc1	nt	nt	nt	nt	i	nt
COC(=O)CC1OCC=C2CN3CCC45C6=CC(=O)C(=O)C([N+](=O)[O-])=C6NC4C1C2CC35 (centres undefined)	nt	64	nt	nt	nt	i
COc1cccc(C(=O)NCCNC(=O)c2ccc(NC(=O)C3CC3)cc2)c1	nt	nt	nt	nt	i	nt
COc1ccc(OC)c(Nc2nc(CC(=O)NCc3ccncc3)cs2)c1	nt	nt	nt	nt	i	nt
O=C(Nc1ccc(F)c(C(F)(F)F)c1)c1coc(NC(=O)c2cnccn2)n1	nt	nt	nt	nt	i	nt
COc1cc(C(=O)N2CCC3(CC2)NCCc2[nH]cnc23)cc(OC)c1OC	i	i	i	i	i	nt
CCSc1nc(-c2ccccc2)nc(C(Cl)Cl)n1	i	i	i	nt	i	nt
O=C1C(Nc2ccccc2)=C(N2CCCCC2)C(=O)c2ccccc21	i	101	i	i	i	87
O=[N+]([O-])c1cc([N+](=O)[O-])c2nonc2c1Nc1ccccc1O	i	i	i	nt	i	nt
CCOC(=O)c1sc(NC(=O)c2ccncc2)c(C(=O)OCC)c1C	nt	nt	nt	nt	i	nt
COc1cc(OC)c([N+](=O)[O-])cc1/C=N/NC(=O)c1ccncc1	nt	34	nt	nt	nt	i
Fc1ccc(CNc2nc(-c3ccccc3)nc3ccccc23)cc1	i	i	i	i	i	nt
COc1cc(/C=N/NC(=O)c2cc(-c3cccn3C)n[nH]2)cc(OC)c1OC	nt	i	nt	nt	nt	nt
O=C(/C=C/c1ccc(O)cc1)c1ccc(NC2=C(N3CCCCC3)C(=O)c3ccccc3C2=O)cc1	i	84	i	i	i	60
CCN(CC(=O)NCc1cccs1)C(=O)CCCOc1ccc(C(C)(C)C)cc1	i	31	i	i	i	i
NC(N)=NC(=O)c1nc(Cl)c(N2CCCCCC2)nc1N	nt	i	nt	nt	i	nt
c1ccc(-c2nc(-c3ccccn3)c(-c3ccccn3)nc2-c2ccccn2)nc1	nt	nt	nt	nt	i	nt
SMILES	ugtP null kill	CCHF vOTU inh-1	Sa RN4220 lethal	Mtb hypoxia rep	PriA SSB inh	CCHF vOTU inh-2
CC(C)CCNC(=O)c1c(N)n(Cc2ccc3c(c2)OCO3)c2nc3ccccc3nc12	i	54	i	i	i	i
CC(=O)N1C2CCC1CC(S(=O)(=O)c1ccccc1)C2 (centres undefined)	nt	nt	nt	nt	i	nt
O=C(Nc1nc(-c2ccncc2)cs1)c1ccc(S(=O)(=O)N2CCOCC2)cc1	i	39.1	i	i	i	i
Oc1ccc(CN2CCN(c3ccccc3)CC2)c2cccnc12	i	nt	i	i	i	nt
CN(C)c1ccc(C=c2c3cc(O)ccc3n3c2cc(-c2ccccc2)[n+]3C)cc1	nt	47	nt	nt	i	41
CC[n+]1c(/C=C/c2ccccc2OC)sc2ccccc21	nt	nt	nt	nt	i	nt
Nn1cnnc1N/N=C/c1ccccc1C(F)(F)F	nt	69	nt	nt	nt	i
COc1ccc(N2C(=O)[C@H]3[C@@H](C2=O)C2c4ccccc4C=NN2[C@H]3C(=O)C(C)(C)C)cc1 (some centres undefined)	i	i	i	i	i	nt
COc1cc(/C=N/NC(=O)[C@H](Cc2c[nH]c3ccccc23)NC(=O)OCC(C)C)cc([N+](=O)[O-])c1O	nt	36	nt	nt	nt	i
CC1=NN(c2ccc(N)cc2)C(=O)C1	i	57	i	i	i	i
O=C(CSc1nccn(-c2cccc(F)c2)c1=O)Nc1ccc(Cl)cc1F	i	i	i	i	i	nt
COc1ccc(NC(=O)CC(C)=NNC(=O)c2ccccn2)c(OC)c1	i	nt	i	i	i	nt
CC1Cc2nc(SCC(N)=O)n(C)c(=O)c2S1 (centres undefined)	i	32	i	i	i	i
CN(C)c1ccc(N/C=C/C(=O)C(C)(C)C)cc1	i	59	i	i	i	i
